Results reported in PubChem BioAssay (NCI).
The panel holds about 79,000 compounds, 15% with a hit somewhere; the sample as a whole holds those more often. The source made the active and inactive calls. No stated cut-off is given here; in the data, active means growth inhibition above about 70%; inactive means the rest.

Tests used:
[1] = NCI Yeast Anticancer Drug Screen. Data for the rad52 strain (AID 147);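 further: 0% = growth of vehicle-treated control cultures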; settings: S. cerevisiae rad52 mutant growth inhibition, stronger effect = higher value
In short: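 Vehicle-treated cultures served as the reference for growth inhibition of compound-exposed yeast bearing a DNA repair mutation.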

[2] = NCI Yeast Anticancer Drug Screen. Data for the wt1 strain (AID 149);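 further: 0% = growth of vehicle-treated wt1 cultures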; settings: S. cerevisiae wt1 strain (SPY 50644) growth inhibition, stronger effect = higher value
In short: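 Using yeast strain wt1, compound-induced growth inhibition was determined against vehicle-treated cultures.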

[3] = NCI Yeast Anticancer Drug Screen. Data for the rad50EPP+ strain (AID 151);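 further: 0% = growth of vehicle-treated control cultures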; settings: S. cerevisiae rad50 mutant strain, stronger effect = higher value
In short: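 In this screen, rad50EPP+ yeast were exposed to compounds. Growth inhibition was scored against vehicle-treated controls.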

[4] = NCI Yeast Anticancer Drug Screen. Data for the mgt1 strain (AID 153); settings: S. cerevisiae mgt1 mutant growth inhibition, stronger effect = higher value
In short: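 mgt1 strain exposed; growth vs vehicle control recorded as inhibition.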

[5] = NCI Yeast Anticancer Drug Screen. Data for the rad50 strain (AID 155);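 further: 0% = growth of vehicle-only cultures of the same strain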; settings: S. cerevisiae rad50 strain growth inhibition, stronger effect = higher value
In short: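 Relative growth inhibition (compound vs vehicle) was measured in yeast with a defined repair-gene alteration.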

[6] = NCI Yeast Anticancer Drug Screen. Data for the rad14 strain (AID 159);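 further: 0% = growth of vehicle-treated control cultures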; settings: S. cerevisiae rad14 strain growth inhibition, stronger effect = higher value
In short: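 Screen for anticancer potential: a yeast strain altered in DNA damage repair is grown with compound, and reduced growth is quantified against vehicle controls.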

[7] = NCI Yeast Anticancer Drug Screen. Data for the CLN2oe strain (AID 163);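 further: 0% = growth of vehicle-only control cultures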; settings: S. cerevisiae CLN2oe strain, stronger effect = higher value
In short: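 Inhibition relative to vehicle-treated yeast is reported. Cells: strain with genetic alteration in cell-cycle control, grown with compound.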

[8] = NCI Yeast Anticancer Drug Screen. Data for the bub3 strain (AID 167); settings: S. cerevisiae bub3 mutant strain, stronger effect = higher value
In short: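 Screening used yeast with an engineered genetic alteration affecting cell cycle control. Compound-exposed cultures were compared with vehicle cultures, and reduced growth was taken as inhibition.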

[9] = NCI Yeast Anticancer Drug Screen. Data for the mlh1 strain (AID 171);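 further: 0% = growth of vehicle-treated control cultures of the same strain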; settings: S. cerevisiae mlh1 strain growth inhibition, stronger effect = higher value
In short: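 Vehicle-normalised growth inhibition of a repair- or checkpoint-altered yeast strain following compound treatment.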

[10] = NCI Yeast Anticancer Drug Screen. Data for the sgs1 strain (AID 173);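 further: 0% = growth of vehicle-only control cultures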; settings: S. cerevisiae sgs1 mutant, stronger effect = higher value
In short: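 Screen format: yeast with repair or checkpoint alterations, compound exposure, growth read relative to vehicle.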

[11] = NCI Yeast Anticancer Drug Screen. Data for the rad18 strain (AID 177); settings: S. cerevisiae rad18 mutant growth inhibition, stronger effect = higher value
In short: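 Test articles were incubated with altered yeast defective in DNA damage repair. Results are given as inhibition of growth versus vehicle.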

[12] = NCI Yeast Anticancer Drug Screen. Data for the mec2-1 strain (AID 157); settings: S. cerevisiae mec2-1 strain, stronger effect = higher value
In short: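 Vehicle-treated cultures served as reference for growth inhibition of compound-exposed mec2-1 yeast.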

[13] = NCI Yeast Anticancer Drug Screen. Data for the sgs1 mgt1 strain (AID 161);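 further: 0% = growth of cultures given vehicle only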; settings: S. cerevisiae sgs1 mgt1 strain, at 50.0 µM, stronger effect = higher value
In short: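 Inhibition of yeast growth, normalised to vehicle-treated controls, is reported for a strain bearing genetic alterations in DNA damage repair.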

[14] = NCI Yeast Anticancer Drug Screen. Data for the cln2 rad14 strain (AID 165);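 further: 0% = growth equal to vehicle treated cultures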; settings: S. cerevisiae cln2 rad14 strain, at 50.0 µM, stronger effect = higher value
In short: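 Each compound was tested on cln2 rad14 yeast. Inhibition of growth was calculated against vehicle-exposed controls.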

[15] = NCI Yeast Anticancer Drug Screen. Data for the wt2 strain (AID 169);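 further: 0% = growth of vehicle-treated yeast cultures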; settings: S. cerevisiae wt2 strain growth inhibition, stronger effect = higher value
In short: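 Inhibition of yeast growth was determined after compound treatment, normalised to controls receiving only vehicle.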

[16] = NCI Yeast Anticancer Drug Screen. Data for the mlh1 rad18 strain (AID 175); settings: S. cerevisiae mlh1 rad18 strain growth inhibition; at 50.0 µM; stronger effect = higher value
In short: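 Vehicle-treated cultures served as the reference for growth inhibition in a yeast strain carrying DNA damage repair alterations exposed to each compound.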

Measured: growth inhibition

Cc1cc(O)c2c(c1)C(=O)C=C(Br)C2=O
active: [1]; at 3.7 µM 76% | [1]; at 11.0 µM 98% | [1]; at 33.0 µM 98% | [1]; at 100.0 µM 94% | [2]; at 33.0 µM 98% | [2]; at 100.0 µM 96% | [3]; at 3.7 µM 88% | [3]; at 11.0 µM 99% | [3]; at 33.0 µM 99% | [3]; at 100.0 µM 95% | [4]; at 11.0 µM 72% | [4]; at 33.0 µM 98% | [4]; at 100.0 µM 97% | [5]; at 3.7 µM 71% | [5]; at 11.0 µM 97% | [5]; at 33.0 µM 99% | [5]; at 100.0 µM 94% | [6]; at 11.0 µM 97% | [6]; at 33.0 µM 99% | [6]; at 100.0 µM 96% | [7]; at 33.0 µM 99% | [7]; at 100.0 µM 97% | [8]; at 1.2 µM 88% | [8]; at 3.7 µM 86% | [8]; at 11.0 µM 98% | [8]; at 33.0 µM 92% | [8]; at 100.0 µM 98% | [9]; at 11.0 µM 71% | [9]; at 33.0 µM 99% | [9]; at 100.0 µM 98% | [10]; at 33.0 µM 99% | [10]; at 100.0 µM 96% | [11]; at 11.0 µM 95% | [11]; at 33.0 µM 98% | [11]; at 100.0 µM 94%
inactive: [1]; at 1.2 µM 38% | [2]; at 1.2 µM -1% | [2]; at 3.7 µM -2% | [2]; at 11.0 µM 6% | [3]; at 1.2 µM 58% | [4]; at 1.2 µM 7% | [4]; at 3.7 µM 21% | [5]; at 1.2 µM 38% | [6]; at 1.2 µM 37% | [6]; at 3.7 µM 64% | [7]; at 1.2 µM 7% | [7]; at 3.7 µM 16% | [7]; at 11.0 µM 40% | [9]; at 1.2 µM 11% | [9]; at 3.7 µM 25% | [10]; at 1.2 µM 4% | [10]; at 3.7 µM 11% | [10]; at 11.0 µM 66% | [11]; at 1.2 µM 10% | [11]; at 3.7 µM 41%

COc1cc([C@@H]2c3cc4c(cc3[C@@H](OC3OC5COC(C)OC5C(O)C3O)[C@H]3COC(=O)[C@H]23)OCO4)cc(OC)c1O (stereo partly specified)
inactive: [1]; at 1.2 µM 1% | [1]; at 3.7 µM 4% | [1]; at 11.0 µM 20% | [1]; at 33.0 µM 51% | [2]; at 1.2 µM -1% | [2]; at 3.7 µM -2% | [2]; at 11.0 µM -2% | [2]; at 33.0 µM -1% | [2]; at 100.0 µM -13% | [3]; at 1.2 µM -9% | [3]; at 3.7 µM -3% | [3]; at 11.0 µM 2% | [3]; at 33.0 µM 9% | [3]; at 100.0 µM 23% | [4]; at 1.2 µM -4% | [4]; at 3.7 µM -4% | [4]; at 11.0 µM -2% | [4]; at 33.0 µM 0% | [4]; at 100.0 µM 0% | [5]; at 1.2 µM 0% | [5]; at 3.7 µM 4% | [5]; at 11.0 µM 20% | [5]; at 33.0 µM 61% | [5]; at 50.0 µM 11.6% | [12]; at 1.2 µM -3% | [12]; at 3.7 µM 0% | [12]; at 11.0 µM 4% | [12]; at 33.0 µM 2% | [12]; at 50.0 µM 11.6% | [12]; at 100.0 µM 4% | [6]; at 1.2 µM -2% | [6]; at 3.7 µM -2% | [6]; at 11.0 µM 3% | [6]; at 33.0 µM 2% | [6]; at 100.0 µM 12% | [13] 13.8% | [14] 11.3% | [8]; at 1.2 µM -7% | [8]; at 3.7 µM -8% | [8]; at 11.0 µM 0% | [8]; at 33.0 µM -12% | [8]; at 50.0 µM 4.5% | [8]; at 100.0 µM -5% | [15]; at 1.2 µM -3% | [15]; at 3.7 µM -2% | [15]; at 11.0 µM -4% | [15]; at 33.0 µM -3% | [15]; at 100.0 µM 3% | [9]; at 1.2 µM -4% | [9]; at 3.7 µM -3% | [9]; at 11.0 µM -1% | [9]; at 33.0 µM 0% | [9]; at 100.0 µM 7% | [10]; at 1.2 µM -3% | [10]; at 3.7 µM -3% | [10]; at 11.0 µM 1% | [10]; at 33.0 µM 5% | [10]; at 100.0 µM 16% | [16] 64.8% | [11]; at 1.2 µM -4% | [11]; at 3.7 µM -2% | [11]; at 11.0 µM -2% | [11]; at 33.0 µM 6% | [11]; at 100.0 µM 18%
active: [1]; at 100.0 µM 81% | [5]; at 100.0 µM 89%

CC(=O)O[C@H]1C(=O)[C@@]2(C)[C@H]([C@H](OC(=O)c3ccccc3)[C@]3(O)C[C@H](OC(=O)[C@H](O)[C@@H](NC(=O)c4ccccc4)c4ccccc4)C(C)=C1C3(C)C)[C@]1(OC(C)=O)CO[C@@H]1C[C@@H]2O
inactive: [1]; at 1.2 µM 0% | [1]; at 3.7 µM 0% | [1]; at 11.0 µM 1% | [1]; at 33.0 µM 1% | [1]; at 100.0 µM 0% | [2]; at 1.2 µM -1% | [2]; at 3.7 µM -2% | [2]; at 11.0 µM -2% | [2]; at 33.0 µM -3% | [2]; at 100.0 µM -18% | [3]; at 1.2 µM -4% | [3]; at 3.7 µM -2% | [3]; at 11.0 µM -2% | [3]; at 33.0 µM 3% | [3]; at 100.0 µM 0% | [4]; at 1.2 µM -2% | [4]; at 3.7 µM -2% | [4]; at 11.0 µM -3% | [4]; at 33.0 µM -3% | [4]; at 100.0 µM -7% | [5]; at 1.2 µM -1% | [5]; at 3.7 µM -2% | [5]; at 11.0 µM 0% | [5]; at 33.0 µM -1% | [5]; at 50.0 µM 23.4% | [5]; at 100.0 µM -6% | [12]; at 1.2 µM -5% | [12]; at 3.7 µM -2% | [12]; at 11.0 µM 2% | [12]; at 33.0 µM -4% | [12]; at 50.0 µM 18.3% | [12]; at 100.0 µM -10% | [6]; at 1.2 µM -1% | [6]; at 3.7 µM -2% | [6]; at 11.0 µM 1% | [6]; at 33.0 µM -2% | [6]; at 100.0 µM -5% | [13] -9% | [7]; at 1.2 µM -4% | [7]; at 3.7 µM -4% | [7]; at 11.0 µM -5% | [7]; at 33.0 µM -7% | [7]; at 100.0 µM -13% | [14] 24.1% | [8]; at 1.2 µM -5% | [8]; at 3.7 µM -5% | [8]; at 11.0 µM 2% | [8]; at 33.0 µM -13% | [8]; at 50.0 µM -4.15% | [8]; at 100.0 µM -3% | [9]; at 1.2 µM -1% | [9]; at 3.7 µM -4% | [9]; at 11.0 µM -3% | [9]; at 33.0 µM -4% | [9]; at 100.0 µM -6% | [10]; at 1.2 µM -3% | [10]; at 3.7 µM -3% | [10]; at 11.0 µM -1% | [10]; at 33.0 µM -3% | [10]; at 100.0 µM -4%
